Source: PubChem BioAssay AID2796 (The Scripps Research Institute Molecular Screening Center, 2010)
The campaign covered roughly 320,000 compounds. About 8,000 (2.5%) were called active. The full list was thinned out, with actives kept by preference. A number with no mark means an inactive call. Cut-off read from the data, not from the text of the source: active = activation above about 47%; inactive = the rest.

target: Aryl hydrocarbon receptor (Homo sapiens) (UniProt P35869); assay: AHR activators, primary screen, cell-based, luminescence, luciferase reporter, human (AID 2796); conditions: AHR-responsive luciferase reporter cells, at 5 µM, active compounds read high;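 note: 0% = vehicle wells and 100% = reference agonist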
Sequence (P35869 whole entry, looked up): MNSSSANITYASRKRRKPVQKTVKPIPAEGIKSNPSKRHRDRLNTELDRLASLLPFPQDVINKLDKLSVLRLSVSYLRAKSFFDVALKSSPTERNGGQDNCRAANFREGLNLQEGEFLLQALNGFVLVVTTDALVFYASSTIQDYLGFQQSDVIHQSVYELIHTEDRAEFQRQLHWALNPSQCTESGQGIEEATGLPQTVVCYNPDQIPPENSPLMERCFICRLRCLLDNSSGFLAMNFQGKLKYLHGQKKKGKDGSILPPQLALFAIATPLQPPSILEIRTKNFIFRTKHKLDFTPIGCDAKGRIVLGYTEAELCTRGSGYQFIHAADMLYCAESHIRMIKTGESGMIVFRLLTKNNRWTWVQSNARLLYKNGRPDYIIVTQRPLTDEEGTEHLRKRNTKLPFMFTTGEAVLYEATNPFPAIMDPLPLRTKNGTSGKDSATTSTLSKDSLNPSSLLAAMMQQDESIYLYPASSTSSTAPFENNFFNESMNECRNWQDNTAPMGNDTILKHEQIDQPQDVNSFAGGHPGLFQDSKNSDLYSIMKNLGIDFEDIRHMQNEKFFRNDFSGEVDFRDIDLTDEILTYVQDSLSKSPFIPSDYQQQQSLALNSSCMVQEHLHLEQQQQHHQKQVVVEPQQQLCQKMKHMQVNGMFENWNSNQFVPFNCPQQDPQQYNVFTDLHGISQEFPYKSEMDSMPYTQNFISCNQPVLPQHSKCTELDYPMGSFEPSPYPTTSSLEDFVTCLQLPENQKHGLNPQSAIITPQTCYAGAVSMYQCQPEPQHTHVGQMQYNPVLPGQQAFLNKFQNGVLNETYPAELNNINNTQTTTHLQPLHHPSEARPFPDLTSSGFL

| Structure (SMILES) | activation |
| --- | --- |
| CC1(C)C(c2ccccc2)=NC(c2cccnc2)=[N+]1[O-] | 1.07% |
| COc1c(O)ccc2c1-c1c3c(cc4c1C(C2)N(C)CC4)OCO3 (stereo not given) | 4.84% |
| CCOC(=O)CC1=C(C(=O)OCC)C2(C(=O)N1)C(C(=O)OC)=C(N)Oc1ccccc12 (stereo not given) | 10% |
| CCOC(=O)C1=C(C)OC(N)=C(C(=O)OC)C12C(=O)Nc1ccc(Br)cc12 (stereo not given) | 57% (active) |
| CCOC(=O)C(O)(c1ccc(N=Cc2ccccc2O)c(C)c1)C(F)(F)F (stereo not given) | -2.72% |
| COc1cc2nc(N3CCN(C(=O)[C@@H]4CCCO4)CC3)nc(N)c2cc1OC | 5.62% |
| O=C(NC(c1ccc(Cl)cc1)P(=O)(Oc1ccccc1)Oc1ccccc1)OCc1ccccc1 (stereo not given) | 1.2% |
| COc1ccc2c(c1O)-c1cccc3c1[C@@H](C2)N(C)CC3 | 64.4% (active) |
| COC1=CC=C2[C@H]3Cc4ccc(OC)c5c4[C@@]2(CCN3C)C1O5 (stereo not given in full) | -1.46% |
| c1ccc(CCN2CCC3(CC2)OCCO3)cc1 | -0.2% |
| COC(=O)CN1C(=O)C2(C(C(=O)OC)=C(N)Oc3ccccc32)C2=C1CC(C)(C)CC2=O (stereo not given) | 2.04% |
| Nc1ccc(C(=O)N/N=C2/CN3CCC2CC3)cc1 | 3.27% |
| CN(C)CCN(CC1CCCN(Cc2ccccc2F)C1)C(=O)Cc1ccc(F)c(F)c1 (stereo not given) | -0.87% |
| N[C@@H](Cc1c[nH]c2ccccc12)c1nnc(SCc2c(F)cccc2Cl)o1 | 60.4% (active) |
| COc1ccc(NC(=O)c2cn(CCC#N)nc2-c2ccc([N+](=O)[O-])cc2)cc1 | 0% |
